Measurements taken from the supplement of paper PMC10849652.
The full data set covers some 7,900 targets. This sample favours those with a hit. About 0.6% of all pairs of compound and target were hits.

Tests used:
Test in all cases: log2 fold change, soluble protein after heating vs DMSO (PISA); higher = thermal stabilisation; K562 cells, 10 uM, 30 min; active = over 0.2 and 3.5 SD of the protein, either way, in both replicates (recomputed)
AAGAB = AAGAB (UniProt Q6PD74)
Outline: (§1)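 Thermal stability values are relative to control samples and come from duplicates. They are expressed as log2 fold changes. For measurement, K562 cells (2×10^6 cells/mL) received 10 μM compound for 30 min, and aliquots were heated for 3 min over 48°C-58°C, pooled, and extracted at 4°C in PBS with 0.5% NP-40. Soluble protein, the supernatant after 21,000xg for 90 min, was quantified by TMTpro 16plex LC-MS/MS with equalised channel sums.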

AAK1 [1] = target: AAK1 (UniProt A0A096LP25)
Outline: as §1

AAK1 [2] = target: AAK1 (UniProt Q2M2I8)
Chain of AAK1 (UniProt Q2M2I8) (Q2M2I8 whole entry, looked up): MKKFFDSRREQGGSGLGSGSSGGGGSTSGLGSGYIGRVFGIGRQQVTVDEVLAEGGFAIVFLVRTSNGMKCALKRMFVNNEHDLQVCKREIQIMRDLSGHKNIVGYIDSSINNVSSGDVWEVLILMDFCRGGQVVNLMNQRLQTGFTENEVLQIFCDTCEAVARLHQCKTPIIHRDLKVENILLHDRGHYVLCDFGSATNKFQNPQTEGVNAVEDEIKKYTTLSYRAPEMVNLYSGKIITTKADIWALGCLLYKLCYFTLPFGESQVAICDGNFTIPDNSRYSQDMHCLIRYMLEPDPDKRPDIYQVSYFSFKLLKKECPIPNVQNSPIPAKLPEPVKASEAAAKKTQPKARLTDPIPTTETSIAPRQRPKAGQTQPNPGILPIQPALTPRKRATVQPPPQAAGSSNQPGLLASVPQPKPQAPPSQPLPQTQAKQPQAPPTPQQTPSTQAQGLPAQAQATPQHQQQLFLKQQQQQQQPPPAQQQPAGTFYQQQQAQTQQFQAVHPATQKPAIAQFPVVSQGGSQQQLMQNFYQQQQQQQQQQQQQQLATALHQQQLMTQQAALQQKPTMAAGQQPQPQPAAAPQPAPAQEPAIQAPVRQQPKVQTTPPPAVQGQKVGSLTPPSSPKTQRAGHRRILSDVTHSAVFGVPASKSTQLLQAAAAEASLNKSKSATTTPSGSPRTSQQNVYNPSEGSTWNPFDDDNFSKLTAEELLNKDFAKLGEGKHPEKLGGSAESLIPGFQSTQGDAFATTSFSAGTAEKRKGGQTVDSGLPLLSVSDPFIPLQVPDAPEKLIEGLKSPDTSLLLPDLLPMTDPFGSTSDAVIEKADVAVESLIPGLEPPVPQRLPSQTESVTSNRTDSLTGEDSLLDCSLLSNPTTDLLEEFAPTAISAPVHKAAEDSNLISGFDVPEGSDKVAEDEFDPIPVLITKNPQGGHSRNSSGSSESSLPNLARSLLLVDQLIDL
Outline: as §1

Measured: log2 fold change

Chain of AAGAB (Q6PD74 whole entry, looked up): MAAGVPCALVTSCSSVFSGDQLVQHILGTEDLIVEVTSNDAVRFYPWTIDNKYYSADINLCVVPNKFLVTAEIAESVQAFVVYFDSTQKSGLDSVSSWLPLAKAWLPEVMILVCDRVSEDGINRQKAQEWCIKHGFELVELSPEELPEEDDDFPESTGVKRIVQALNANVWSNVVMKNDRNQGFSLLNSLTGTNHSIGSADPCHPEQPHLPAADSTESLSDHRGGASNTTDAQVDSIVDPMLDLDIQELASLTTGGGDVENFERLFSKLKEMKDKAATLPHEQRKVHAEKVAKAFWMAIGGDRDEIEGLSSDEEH

Cc1sc2c(c1C)C(c1ccc(Cl)cc1)=N[C@@H](CC(N)=O)c1nnc(C)n1-2
inactive: AAGAB 0.044 | AAK1 [1] -0.041 | AAK1 [2] 0.039

Cc1ccccc1-n1c(Cn2cnc3c(N)ncnc32)nc2cccc(C)c2c1=O
inactive: AAGAB 0.198 | AAK1 [1] -0.046 | AAK1 [2] 0.083

Cc1sc2c(c1C)C(c1ccc(Cl)cc1)=N[C@@H](CC(=O)OC(C)(C)C)c1nnc(C)n1-2
inactive: AAGAB -0.03 | AAK1 [1] -0.024 | AAK1 [2] -0.217

O=C(N[C@@H](COc1ccc2[nH]c(=O)[nH]c2c1)c1ccccc1)c1cccn(Cc2ccc(F)c(F)c2)c1=O
inactive: AAGAB -0.025 | AAK1 [1] -0.056 | AAK1 [2] 0.02

c1ccc([C@@H]2C[C@H]2NC2CCNCC2)cc1
inactive: AAGAB 0.038 | AAK1 [1] 0.072 | AAK1 [2] -0.017
